Results from PubChem BioAssay.
Calls of active or inactive are those of the source.

Assays:
[1] = small molecules captured by biotinylated probe aFSTL3 – biochemical, small-molecule microarray, fluorescence 635/667, stem cell growth factor project, primary screen (AID 1064); details: higher = more signal;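 further: measures binding of the biotinylated anti-FSTL3 antibody to printed compounds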
[2] = binders from COS7 lysate, DM2A8 probe, primary screen, torsin A project, cell lysate, small-molecule microarray, fluorescence 635/667 (AID 1065); details: higher = more signal, COS7 lysate expressing mutant human TOR1A
[3] = small molecules captured by biotinylated probe aFGF2 – biochemical, small-molecule microarray, fluorescence 635/667, stem cell growth factor project, primary screen (AID 1067); details: higher = more signal;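 further: measures binding of biotinylated aFGF2 protein to printed compounds on slides; z-score merges feature fluorescence and signal-to-noise across triplicate slides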
[4] = small molecules captured by biotinylated probe aFGF10 – biochemical, small-molecule microarray, fluorescence 635/667, stem cell growth factor project, primary screen (AID 1071); details: higher = more signal;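 further: score merges 667 nm spot intensity and signal to noise from triplicate slides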
[5] = biological target: Neurogenic locus notch homolog protein 2 (Homo sapiens) (UniProt Q04721); assay: small molecules binding Notch2 protein – biochemical, small-molecule microarray, 635 nm fluorescence, stem cell growth factors, primary screen (AID 1073); details: higher = more signal
Chain of Neurogenic locus notch homolog protein 2 (Homo sapiens) (Q04721 whole entry, looked up, canonical isoform): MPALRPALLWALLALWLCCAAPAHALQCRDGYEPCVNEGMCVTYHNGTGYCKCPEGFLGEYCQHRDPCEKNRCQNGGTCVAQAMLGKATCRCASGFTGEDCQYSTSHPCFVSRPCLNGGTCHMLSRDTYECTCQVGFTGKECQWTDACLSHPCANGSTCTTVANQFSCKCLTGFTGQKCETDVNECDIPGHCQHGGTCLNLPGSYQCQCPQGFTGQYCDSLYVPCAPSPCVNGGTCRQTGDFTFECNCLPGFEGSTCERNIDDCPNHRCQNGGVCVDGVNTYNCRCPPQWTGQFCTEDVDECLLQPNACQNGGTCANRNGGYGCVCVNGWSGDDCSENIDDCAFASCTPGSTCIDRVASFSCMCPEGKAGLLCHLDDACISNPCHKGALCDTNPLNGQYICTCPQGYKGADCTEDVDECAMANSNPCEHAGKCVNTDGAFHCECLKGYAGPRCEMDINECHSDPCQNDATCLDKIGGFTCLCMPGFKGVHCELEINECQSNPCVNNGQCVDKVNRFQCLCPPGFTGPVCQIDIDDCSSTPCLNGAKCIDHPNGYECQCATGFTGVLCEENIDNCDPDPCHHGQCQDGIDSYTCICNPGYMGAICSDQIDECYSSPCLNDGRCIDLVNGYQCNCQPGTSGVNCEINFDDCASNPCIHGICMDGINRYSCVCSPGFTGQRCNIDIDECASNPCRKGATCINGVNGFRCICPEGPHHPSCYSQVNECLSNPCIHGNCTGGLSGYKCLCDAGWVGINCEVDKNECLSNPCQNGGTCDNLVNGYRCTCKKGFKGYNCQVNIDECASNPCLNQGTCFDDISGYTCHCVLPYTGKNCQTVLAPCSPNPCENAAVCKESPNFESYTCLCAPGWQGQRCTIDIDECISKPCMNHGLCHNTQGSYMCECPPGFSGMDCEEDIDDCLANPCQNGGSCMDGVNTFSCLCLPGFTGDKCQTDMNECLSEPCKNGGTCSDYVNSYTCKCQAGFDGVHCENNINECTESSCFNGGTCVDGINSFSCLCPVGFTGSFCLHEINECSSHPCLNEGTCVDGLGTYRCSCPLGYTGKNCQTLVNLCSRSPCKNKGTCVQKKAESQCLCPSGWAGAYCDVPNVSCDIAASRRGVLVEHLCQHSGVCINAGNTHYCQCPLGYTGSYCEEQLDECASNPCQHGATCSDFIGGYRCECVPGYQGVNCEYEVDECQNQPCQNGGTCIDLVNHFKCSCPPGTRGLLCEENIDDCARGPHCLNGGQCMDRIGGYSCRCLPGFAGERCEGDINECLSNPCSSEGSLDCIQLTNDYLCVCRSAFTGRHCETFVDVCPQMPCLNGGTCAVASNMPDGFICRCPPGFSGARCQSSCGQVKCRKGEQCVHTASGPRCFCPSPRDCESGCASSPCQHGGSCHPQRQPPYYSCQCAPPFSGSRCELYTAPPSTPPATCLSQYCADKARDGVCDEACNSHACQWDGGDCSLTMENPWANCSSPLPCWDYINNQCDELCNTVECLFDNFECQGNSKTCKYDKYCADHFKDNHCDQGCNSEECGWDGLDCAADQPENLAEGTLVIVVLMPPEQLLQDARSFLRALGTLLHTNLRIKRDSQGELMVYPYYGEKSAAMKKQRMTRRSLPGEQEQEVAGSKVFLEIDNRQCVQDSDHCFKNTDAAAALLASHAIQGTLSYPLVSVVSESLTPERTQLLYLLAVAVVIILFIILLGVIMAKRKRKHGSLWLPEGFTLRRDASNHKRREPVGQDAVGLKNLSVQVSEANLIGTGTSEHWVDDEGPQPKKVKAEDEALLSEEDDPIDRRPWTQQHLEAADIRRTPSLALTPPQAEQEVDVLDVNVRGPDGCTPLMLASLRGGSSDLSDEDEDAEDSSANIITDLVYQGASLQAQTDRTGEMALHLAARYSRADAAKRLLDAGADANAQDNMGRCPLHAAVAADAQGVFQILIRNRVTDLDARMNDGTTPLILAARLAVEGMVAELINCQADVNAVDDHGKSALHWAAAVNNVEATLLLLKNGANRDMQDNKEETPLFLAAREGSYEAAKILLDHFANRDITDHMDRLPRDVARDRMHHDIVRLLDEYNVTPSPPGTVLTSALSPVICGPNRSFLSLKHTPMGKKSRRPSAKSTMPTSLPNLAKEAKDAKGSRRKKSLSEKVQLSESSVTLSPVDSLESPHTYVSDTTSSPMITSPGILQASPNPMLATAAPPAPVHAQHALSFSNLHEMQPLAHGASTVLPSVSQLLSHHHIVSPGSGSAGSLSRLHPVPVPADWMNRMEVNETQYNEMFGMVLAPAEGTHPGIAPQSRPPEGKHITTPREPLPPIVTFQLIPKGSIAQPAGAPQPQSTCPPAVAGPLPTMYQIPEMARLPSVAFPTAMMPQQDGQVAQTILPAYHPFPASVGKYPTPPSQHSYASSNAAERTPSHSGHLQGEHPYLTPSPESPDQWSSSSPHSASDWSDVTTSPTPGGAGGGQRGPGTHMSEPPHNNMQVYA

[6] = biological target: Pro-neuregulin-1, membrane-bound isoform (Homo sapiens) (UniProt Q02297); assay: small molecules binding neuregulin-1 protein – biochemical, small-molecule microarray, fluorescence 635/667, psychiatric disease protein project, primary screen (AID 1075); details: NRG1 binding, 635 nm fluorescence, higher = more signal;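 further: score combines 667 nm spot fluorescence with signal to noise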
Chain of Pro-neuregulin-1, membrane-bound isoform (Homo sapiens) (Q02297 whole entry, looked up, the tested form may be a part, canonical isoform): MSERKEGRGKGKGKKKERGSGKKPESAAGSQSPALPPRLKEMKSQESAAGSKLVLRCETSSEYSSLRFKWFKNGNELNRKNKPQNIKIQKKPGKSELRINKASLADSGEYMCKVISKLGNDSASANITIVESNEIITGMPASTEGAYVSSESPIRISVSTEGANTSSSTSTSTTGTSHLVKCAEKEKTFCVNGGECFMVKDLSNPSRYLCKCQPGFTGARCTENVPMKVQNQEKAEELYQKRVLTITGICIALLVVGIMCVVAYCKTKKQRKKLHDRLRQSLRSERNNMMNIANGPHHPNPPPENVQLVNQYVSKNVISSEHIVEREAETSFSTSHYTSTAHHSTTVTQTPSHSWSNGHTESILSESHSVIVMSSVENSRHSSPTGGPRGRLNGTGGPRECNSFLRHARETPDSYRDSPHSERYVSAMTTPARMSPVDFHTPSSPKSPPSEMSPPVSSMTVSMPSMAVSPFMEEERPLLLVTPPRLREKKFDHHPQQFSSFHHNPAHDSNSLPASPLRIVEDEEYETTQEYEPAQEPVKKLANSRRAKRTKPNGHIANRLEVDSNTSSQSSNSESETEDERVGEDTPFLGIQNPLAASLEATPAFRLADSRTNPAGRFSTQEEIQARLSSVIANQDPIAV

[7] = system: Neuregulin-1 EGF-like domain; assay: small molecules binding NRG1 EGF domain – biochemical, small-molecule microarray, 635 nm fluorescence, primary screen (AID 1081); details: higher = more signal;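 further: binding of the protein to compounds printed on small-molecule microarray slides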
[8] = FRG1 expression reporter modulators in myotubes – cell-based, C2C12 myotubes, firefly/Renilla luciferase, luminescence, FRG1 inhibition for FSHD, primary screen (AID 1084); details: FRG1 promoter luciferase, higher = more signal, called active from +8 up or from −8 down
[9] = small molecules captured by biotinylated probe aFST – biochemical, small-molecule microarray, fluorescence 635/667, stem cell growth factor project, primary screen (AID 1086); details: higher = more signal;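 further: score merges 667 nm fluorescence with signal-to-noise of each printed compound spot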
[10] = binders of probe aHhip on microarray, primary screen, stem cell growth factor project, biochemical, small-molecule microarray, fluorescence 635/667 (AID 1087); details: higher = more signal;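 further: score merges spot fluorescence at 667nm with spot signal to noise ratio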
[11] = system: PRMT1 (protein arginine N-methyltransferase 1); assay: small molecules binding arginine methyltransferase PRMT1 – biochemical, small-molecule microarray, 635 nm fluorescence, primary screen (AID 1088); details: higher = more signal;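 further: binding of Prmt1 protein to compounds spotted on small-molecule microarray slides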
[12] = growth effects on S. cerevisiae YJM789 – YJM789 clinical isolate, OD600, 24 h, basal, primary screen (AID 1089); details: higher = more signal, called active from +8 up or from −8 down;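 further: growth of clinical yeast isolate S. cerevisiae YJM 789 seeded 1000 cells per well; test concentration not given here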
[13] = S. pombe growth modifiers, basal conditions – strain 972, OD600, 24 h, no modulator, primary screen (AID 1090);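 further: basal condition with compound alone and no growth modifier present; test concentration not given here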; details: S. pombe 972 growth, higher = more signal, called active from +8 up or from −8 down
[14] = budding yeast growth modifiers under rapamycin – strain BY4716, OD600, 96 h, primary screen (AID 1091); further: test concentration not given here; details: S. cerevisiae BY4716 + rapamycin, higher = more signal, called active from +8 up or from −8 down
[15] = biological target: Torsin-1A-interacting protein 2 (Homo sapiens) (UniProt Q8NFQ8); assay: small molecules binding lysate-expressed LULL1 – cell lysate, human LULL1 lysate, 635/667 nm fluorescence, primary screen (AID 1092); details: small-molecule microarray, hLULL1 lysate binding, 635 nm fluorescence; higher = more signal;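 further: probe is lysate of COS7 cells overexpressing human LULL1; score merges per-feature 667 nm fluorescence with signal-to-noise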
Chain of Torsin-1A-interacting protein 2 (Homo sapiens) (Q8NFQ8 whole entry, looked up): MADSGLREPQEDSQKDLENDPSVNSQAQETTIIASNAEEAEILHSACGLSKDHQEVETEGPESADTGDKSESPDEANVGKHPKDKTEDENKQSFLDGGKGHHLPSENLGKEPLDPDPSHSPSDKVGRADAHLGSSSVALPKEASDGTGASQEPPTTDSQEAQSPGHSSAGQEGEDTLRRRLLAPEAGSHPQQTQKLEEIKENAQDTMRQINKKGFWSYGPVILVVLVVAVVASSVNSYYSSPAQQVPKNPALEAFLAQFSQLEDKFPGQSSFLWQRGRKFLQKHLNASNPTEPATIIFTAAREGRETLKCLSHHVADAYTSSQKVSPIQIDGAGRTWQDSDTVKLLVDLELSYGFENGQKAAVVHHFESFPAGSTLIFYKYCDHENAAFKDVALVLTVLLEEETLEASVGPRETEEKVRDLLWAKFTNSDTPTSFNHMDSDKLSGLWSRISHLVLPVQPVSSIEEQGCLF

[16] = optical density change of DRC41 E. coli – strain DRC41, OD650, 24 h, E. coli filamentation project, primary screen (AID 1093);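 further: MC1000 strain lacking acrAB efflux and sulA so SOS filamentation is blocked; test concentration not given here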; details: E. coli DRC41 growth, higher = more signal, called active from +8 up or from −8 down
[17] = probe aLefty2 binding to arrayed compounds – biochemical, biotinylated probe, 635/667 nm fluorescence, primary screen (AID 1094); details: small-molecule microarray, higher = more signal;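 further: score merges spot fluorescence near 667 nm with spot signal-to-noise ratio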
[18] = system: Noggin (protein binding on small-molecule microarray); assay: small molecules binding Noggin protein – biochemical, 635/667 nm fluorescence, primary screen (AID 1095); details: 635 nm fluorescence, higher = more signal;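 further: score merges 667 nm feature fluorescence with signal to noise over triplicate slides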
[19] = biological target: Neurogenic locus notch homolog protein 3 (Homo sapiens) (UniProt Q9UM47); assay: small molecules binding NOTCH3 protein – biochemical, 635/667 nm fluorescence, primary screen (AID 1096); details: small-molecule microarray, 635 nm fluorescence, higher = more signal
[20] = probe aEGFR binding to arrayed compounds – biochemical, biotinylated probe, 635/667 nm fluorescence, primary screen (AID 1097); details: small-molecule microarray, higher = more signal;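 further: probe is a biotinylated anti-EGFR antibody binding compounds printed on slides; score combines fluorescence near 667 nm and signal to noise of each spot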

Compound	composite z-score [1]	composite z-score [2]	composite z-score [3]	composite z-score [4]	composite z-score [5]	composite z-score [6]	composite z-score [7]	z-score [8]	composite z-score [9]	composite z-score [10]	composite z-score [11]	z-score [12]	z-score [13]	z-score [14]	composite z-score [15]	z-score [16]	composite z-score [17]	composite z-score [18]	composite z-score [19]	composite z-score [20]
COC(=O)CC=C[C@@H](C)[C@@H](C=NO[C@@H](C)c1cn([C@H](CO)Cc2ccccc2)nn1)NS(=O)(=O)c1ccc(C)cc1	-0.315	0.712	-0.161	0.166	0.0829	-0.0443	0.75	-1.1 (inactive)	0.279	0.251	0.526	-2.32 (inactive)	-1.2 (inactive)	-0.88 (inactive)	0.112	0.122 (inactive)	-0.247	0.321	0.381	-0.0398
CCCNC(=O)OC[C@H]1O[C@H](c2ccccc2)C=C[C@@H]1Oc1ccc(OC)cc1	-0.428	0.273	0.0299	0.594	0.344	-0.327	-0.0407	-0.0983 (inactive)	-0.246	-0.0994	-0.0125	-0.325 (inactive)	-0.423 (inactive)	0.0199 (inactive)	0.361	0.806 (inactive)	-0.0916	-0.234	-0.124	-0.146
CC(C)(C)N1C(=O)[C@H]2[C@H]3[C@H](O)[C@H](O)CC(=NOCc4ccccc4)[C@H]3CC[C@H]2C1=O	1.55	0.636	-0.0006	-0.0753	-0.224	-0.102	-0.559	0.431 (inactive)	0.687	-0.119	-0.201	-0.612 (inactive)	-0.925 (inactive)	-0.22 (inactive)	0.351	0.662 (inactive)	0.439	-0.616	-0.288	-0.125
Cc1ccc(S(=O)(=O)N[C@H]2COC(=O)CC=C[C@@H](C)COC(=O)CC=C[C@@H]2C)cc1	-0.537	0.604	-0.135	0.0963	-0.094	-0.326	-0.0175	0.999 (inactive)	-0.135	-0.466	0.683	0.611 (inactive)	0.174 (inactive)	0.247 (inactive)	-0.953	0.682 (inactive)	0.296	1.8	-0.207	-0.281
CCOC(=O)[C@H](CC(C)C)NC(=O)CCC1CC(OC(=O)NCCc2ccc(F)cc2)CC2(CCCC(COC(=O)NCCC(C)C)O2)O1 (stereo not given in full)	-0.44	0.289	-0.083	0.297	-0.383	0.797	0.98	1.25 (inactive)	-0.128	0.0722	0.201	0.0312 (inactive)	1.12 (inactive)	1.08 (inactive)	1.51	-0.917 (inactive)	-0.107	0.456	-0.496	-0.0778
CCOC(=O)[C@H](CC(C)C)NC(=O)CCC1CC(OC(=O)NCCc2ccc(F)cc2)CC2(CCCC(COC(=O)NCC3CCCCC3)O2)O1 (stereo not given in full)	-0.595	0.101	-0.0652	0.817	0.482	0.301	1.1	0.605 (inactive)	-0.0627	-0.19	0.49	-0.808 (inactive)	0.541 (inactive)	1.23 (inactive)	1.12	-0.61 (inactive)	-0.231	0.266	0.291	0.0069
COC(=O)CC=C[C@@H](C)[C@@H](C=NOC[C@@H](O)[C@H]1O[C@@H]2OC(C)(C)O[C@@H]2[C@H]1O)NS(=O)(=O)c1ccc(C)cc1	-0.383	0.746	-0.171	0.347	0.463	-0.0399	-0.124	0.703 (inactive)	0.155	-0.641	0.601	-0.684 (inactive)	-0.137 (inactive)	-0.408 (inactive)	0.308	0.445 (inactive)	0.0528	0.974	0.638	-0.0553
CC[C@@H](c1ccccc1)n1c(=O)n2n(c1=O)[C@H]1[C@H](O)[C@@H]3O[C@@H]3C(=O)[C@H]1CC2	-0.66	-0.283	-0.103	0.335	0.395	-0.0023	-0.088	0.327 (inactive)	0.0182	0.0373	0.342	-0.0637 (inactive)	-2.45 (inactive)	-0.0584 (inactive)	0.396	0.473 (inactive)	0.444	0.417	0.285	-0.0431
CCOC(=O)[C@H](Cc1ccccc1)NC(=O)CCC1CC(OC(=O)NCCc2ccc(F)cc2)CC2(CCCC(COC(=O)NCC3CCCCC3)O2)O1 (stereo not given in full)	-0.509	0.574	-0.0425	0.582	1.42	0.513	1.1	-0.692 (inactive)	0.676	-0.302	1.55	0.644 (inactive)	0.432 (inactive)	0.6 (inactive)	2.4	0.18 (inactive)	-0.106	0.53	1.07	0.0282
CCOC(=O)[C@H](Cc1ccccc1)NC(=O)CCC1CC(OC(=O)NCCc2ccc(F)cc2)CC2(CCCC(COC(=O)NCc3ccccc3)O2)O1 (stereo not given in full)	-0.434	-0.0986	-0.0887	0.854	0.679	0.331	0.903	0.292 (inactive)	0.0791	-0.0994	1.56	-0.522 (inactive)	0.653 (inactive)	0.6 (inactive)	0.999	0.413 (inactive)	-0.0965	0.644	1.04	-0.0146
